# Laboratory results: article PMC4336329 (PLoS ONE, 2015)
# The campaign covered roughly 310,000 compounds. About 14,000 (4.5%) showed an effect of 50% or more. Effects have a minus sign here. What follows is part of a selection rich in strong results, with near analogues and random picks from the rest.
# Molecular target: human ether-à-go-go-related gene (hERG) potassium channel (human, UniProt Q12809)
# Assay: primary screen, population patch clamp on CHO cells stably expressing hERG; higher = less effect of the substance
# 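Further: peak tail current of the secondary pulse compared with the same well before compound.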
# Sequence of human ether-à-go-go-related gene (hERG) potassium channel (Q12809 whole entry, looked up): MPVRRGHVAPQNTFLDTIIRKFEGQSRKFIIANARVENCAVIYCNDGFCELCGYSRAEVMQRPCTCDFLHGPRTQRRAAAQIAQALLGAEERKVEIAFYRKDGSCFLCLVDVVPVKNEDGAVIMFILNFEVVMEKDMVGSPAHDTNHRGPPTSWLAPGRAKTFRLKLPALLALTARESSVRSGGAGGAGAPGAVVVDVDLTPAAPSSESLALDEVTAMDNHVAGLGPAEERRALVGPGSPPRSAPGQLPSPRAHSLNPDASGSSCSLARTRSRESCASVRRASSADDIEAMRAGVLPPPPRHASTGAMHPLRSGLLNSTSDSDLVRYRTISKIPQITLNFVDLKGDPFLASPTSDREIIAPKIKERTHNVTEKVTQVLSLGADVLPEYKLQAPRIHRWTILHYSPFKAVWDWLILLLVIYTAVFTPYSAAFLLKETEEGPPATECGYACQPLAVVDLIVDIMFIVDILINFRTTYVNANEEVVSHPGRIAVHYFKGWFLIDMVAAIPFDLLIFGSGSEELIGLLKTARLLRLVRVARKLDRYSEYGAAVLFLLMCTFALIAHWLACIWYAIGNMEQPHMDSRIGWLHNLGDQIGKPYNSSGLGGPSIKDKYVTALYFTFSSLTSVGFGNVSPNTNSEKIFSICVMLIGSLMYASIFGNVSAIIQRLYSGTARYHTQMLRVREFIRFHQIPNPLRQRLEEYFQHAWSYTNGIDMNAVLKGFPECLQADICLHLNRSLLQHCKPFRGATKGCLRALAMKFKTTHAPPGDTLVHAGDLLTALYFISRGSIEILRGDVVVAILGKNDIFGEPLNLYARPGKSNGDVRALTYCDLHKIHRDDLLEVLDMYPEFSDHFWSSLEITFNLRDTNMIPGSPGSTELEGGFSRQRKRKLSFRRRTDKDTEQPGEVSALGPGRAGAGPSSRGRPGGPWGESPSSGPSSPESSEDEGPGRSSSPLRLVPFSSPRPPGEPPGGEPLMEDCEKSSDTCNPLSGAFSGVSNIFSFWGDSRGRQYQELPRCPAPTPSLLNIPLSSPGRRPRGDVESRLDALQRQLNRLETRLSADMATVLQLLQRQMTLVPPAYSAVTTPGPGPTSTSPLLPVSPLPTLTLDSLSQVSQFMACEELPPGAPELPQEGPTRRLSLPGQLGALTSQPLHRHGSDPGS
row,Structure (SMILES),"hERG current change (%, negative = inhibition) at 10uM"
1,CC1(C)CC(=O)C2=C(C1)Oc1ncn(CCCO)c(=N)c1C2c1ccccc1 (centres unmarked),-29%
2,O=[N+]([O-])c1ccc(Nc2ccccc2)c2nonc12,-8.36%
3,O=C(OCc1ccccc1F)c1cc([N+](=O)[O-])ccc1N1CCOCC1,-47.9%
4,N#CC1=C(SCC(=O)c2cc3ccccc3oc2=O)NC(=O)C(C#N)C12CCCC2 (centres unmarked),-54.5%
5,N#CC1=C(SCC(=O)Nc2cccc3cccnc23)NC(=O)C(C#N)C12CCCCC2 (centres unmarked),-20.7%
6,CS(=O)c1ccccc1COC(=O)Nc1ccccc1 (centres unmarked),9.76%
7,COC(=O)c1ccc(COc2ccc(CNCc3ccc(Cl)cc3)cc2)cc1,-0.414%
8,Cn1nc(C(=O)NC2CCCC2)c2ccccc2c1=O,1.63%
9,Cc1ccc(/C=C/C2=NN(Cc3ccccc3Cl)C(=O)CC2)cc1,-4.44%
10,CC1Cc2ccccc2N1C(=O)COC(=O)c1ccc(Br)o1 (centres unmarked),8.05%
11,O=C(Cc1ccc([N+](=O)[O-])cc1)N1CCCc2ccccc21,-41.1%
12,COc1cccc(CN(C)C(=O)c2cccc(OC3CCN(C4CCCC4)CC3)c2)c1,-55.1%
13,C/C(=N/NC(=O)CNC(=O)c1cccs1)c1ccco1,11.7%
14,COc1c(O)ccc2c1-c1c3c(cc4c1C(C2)N(C)CC4)OCO3 (centres unmarked),-28.7%
15,CCN(Cc1ccccc1)CC(O)COc1ccccc1.Cl (centres unmarked),-25.7%
16,CCc1ccc(N2CCN(CCNC(=O)Nc3ccccc3)CC2)cc1,-21.1%
17,CN1CCN(C(CNS(=O)(=O)c2ccc(Br)cc2)c2ccc3c(c2)OCO3)CC1 (centres unmarked),-79.8%
18,COc1cc(C(=O)N2CCN(C(=O)c3ccccc3)CC2)cc(OC)c1OC,8.49%
19,CCN1CCN(c2ncnc3scc(-c4ccc(OC)cc4)c23)CC1,-54.6%
20,CCN1CCN(c2ccc(N3CCN(S(=O)(=O)c4ccc(C)c([N+](=O)[O-])c4)CC3)nn2)CC1,-56.6%
21,Cc1nc2cc(-c3cccc(F)c3)nn2c(C)c1CCC(=O)NC(C)c1ccc2c(c1)OCCO2 (centres unmarked),-44.6%
22,Cc1ccc(CSc2nc3c(c(N(C)C)n2)CCCC3)cc1,-5.63%
23,Brc1ccc(C=Nc2ccc3c(c2)OCCOCCOCCO3)s1,-66.2%
24,O=C(N/N=C/c1ccc([N+](=O)[O-])cc1)C(=O)N1CCCC1,13.5%
25,CCCCn1c(=O)[nH]c(=O)c2c1nc(-c1cc(Cl)c(OC)c(OC)c1)n2C,16.2%
26,COc1cc(NS(=O)(=O)c2ccc(NC(C)=O)cc2)ncn1,0.81%
27,O=C(CN1C(=O)CSc2ccc(S(=O)(=O)N3CCOCC3)cc21)NCCCN1CCCCC1,18%
28,Cc1c(C(=O)N(C)CCC#N)oc2ccc(S(=O)(=O)N3CCOCC3)cc12,10.1%
29,CCOc1ccccc1C(=O)OCC(=O)Nc1ccc(OC(F)F)cc1,-54%
